Most compounds without a hit are left out; they make up all but 5.1% or so of the library.
TMEM16A inh: TMEM16A chloride channel inhibitors, primary screen, cell-based, HTS; AID 588511, 2011; normalized B-score (activity score, 25-100; higher = stronger inhibition) at 10 µM; hit rate 1.2% among 310,000; HEK293 TMEM16A/YFP iodide influx fluorescence, ionomycin; Anoctamin-1 (Mus musculus), Q8BHY3;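 active means ratio plate-corrected score three or more library SD toward inhibition, starting fluorescence score within five deviations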;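 further: score derived from kinetic fluorescence span divided by baseline fluorescence per well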
MPTP block: mitochondrial permeability transition pore inhibitors, primary screen, biochemical, isolated mouse mitochondria, absorbance; AID 602449, 2012; Ca2+ swelling absorbance, 30 min; hit rate 1.4% among 360,000; inhibition, % at 10 µM;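 active means inhibition of 50% or more, scaled per plate between neutral and stimulator controls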;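 further: 0% = DMSO wells given calcium and 100% = 1 mM EGTA wells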
CRFR2-BP ag: agonists of CRF-BP/CRF-R2 complex, primary screen, cell-based, HEK293, calcium dye fluorescence, uHTS; CRF-binding protein / CRF receptor 2 complex (human); hit rate 0.46% among 350,000; calcium dye fluorescence (FLIPR); percent of saturating CRF peptide response; activation, % at 13.2 µM; AID 588473, 2011;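 active means activation of at least 50%, plus an integration ratio under a set limit after plate pattern correction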;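 further: plate controls were neutral control wells without compound for no effect and CRF at EC100 for full effect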
GRIN3A LBD mod: binders of NR3A ligand-binding domain, primary screen, biophysical, differential scanning fluorimetry, uHTS. NR3A LBD differential scanning fluorimetry, Tm shift; 0% = protein alone, 100% = glycine-bound protein. Glutamate receptor ionotropic, NMDA 3A (GRIN3A) ligand-binding domain. hit rate 2.5% among 340,000. Tm shift relative to glycine control, % at 25 µM;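 active means melting temperature shift of at least 10% of the positive control shift, at one fixed dose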
CRFR2-BP antag: antagonists of CRF-BP/CRF-R2 complex, primary screen, cell-based, HEK293, calcium dye fluorescence, uHTS. CRF-induced calcium fluorescence. inhibition, % at 11.8 µM. hit rate 0.59% among 350,000. AID 588475, 2011;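 active means inhibition of the ligand-induced calcium signal above about 50% at the single tested concentration, limit read from the data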
TMEM16A act: TMEM16A chloride channel activators or potentiators, primary screen, cell-based, HTS | AID 623877, 2012 | Anoctamin-1 (Mus musculus), Q8BHY3 | hit rate 0.3% among 340,000 | B-score at 10 µM | HEK293 TMEM16A/YFP-H148Q/I152L, iodide quench fluorescence; stronger effect = lower value;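 active means fluorescence-ratio B-score plate-corrected deviation score at least 3 library SD below zero, with starting fluorescence score within 5 deviations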;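 further: channel opened by trigger with iodide after compound preincubation; score built on the fluorescence ratio of max minus min over baseline; more negative score means more quench and so TMEM16A activation or potentiation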
Active calls of the source: *; i = inactive; / = not tested or not shown.

SMILES	TMEM16A inh	MPTP block	CRFR2-BP ag	GRIN3A LBD mod	CRFR2-BP antag	TMEM16A act
COc1cc(/C=C2\Oc3cc(O)ccc3C2=O)ccc1O	i	4.3	71.4*	-3.1	-58.0	i
C=CCOC(=O)C1=C(C)NC(SCC(=O)N(CC)CC)=C(C#N)C1c1ccco1 (stereo not drawn)	i	-0.9	3.4	0.2	8.7	i
O=C(NCC1CCCO1)c1cccc2c1C(=O)c1ccc(N3CCC(Cc4ccccc4)CC3)cc1S2(=O)=O (stereo not drawn)	/	-0.7	83.4*	1.4	-16.4	i
CC(=O)/C(=C/Nc1ccc(Oc2ccccc2)cc1)c1ccccc1	i	1.9	-6.0	-1.1	37.3	i
Cc1cccc(NC(=O)c2ncn3c2C(=O)N(C)CC3)c1	/	-1.9	0.1	/	-14.5	/
CC1(C(=O)NS(=O)(=O)c2cccc(C#N)c2)CCN1C(=O)C1(c2ccc(Cl)cc2)CCC1 (stereo not drawn)	/	1.4	/	/	/	/
Fc1cc2[nH]c(=S)[nH]c2cc1Cl	i	3.8	0.1	32.3*	-0.5	i
Brc1ccc(-c2noc(COc3ccc4c(c3)CCC4)n2)o1	i	2.7	7.8	1.6	24.6	i
COc1ccc(NC(=O)c2cc(C)nc3ccccc23)cc1S(=O)(=O)Nc1ccccc1Cl	i	1.1	1.6	-14.3	-18.2	i
COc1cc(/C=N/NC(=O)c2cccc([N+](=O)[O-])c2)ccc1OCc1ccccc1	i	0.0	-0.3	22.2*	-25.3	i
C[C@H]1CN([C@@H](C)CO)S(=O)(=O)c2ccc(Br)cc2O[C@@H]1CN(C)C(=O)Cc1cccnc1	/	-1.4	0.3	/	-1.5	/
CCOC(=O)c1nnc(-c2ccccc2)nc1N1CC(C)OC(C)C1 (stereo not drawn)	i	-0.1	-0.7	-2.5	55.9*	i
c1ccc(-c2oc3ncnc(NCCCn4ccnc4)c3c2-c2ccccc2)cc1	100*	0.3	2.1	-4.6	1.2	i
Cc1cc(NC(=O)c2oc3ccccc3c2C)ccc1-n1cnnn1	i	0.4	-0.8	23.3*	-8.0	i
COc1ccc(OCCn2nnc(-c3ccc(Cl)cc3)n2)cc1	i	-1.1	1.0	15.5*	10.2	i
CCOc1ccc(S(=O)(=O)NC(C)(C)C)cc1-c1nc2c(C(C)(C)C)nn(C)c2c(=O)[nH]1	i	0.2	-1.0	-3.5	-83.3	-13.8*
CCc1ccccc1N=Cc1c(C)c(C#N)c2[nH]c3ccccc3n2c1=O	/	37.1	164.8*	-1.8	-134.0	i
CCCNC(=O)C1(C)CCN1C(=O)c1cc(C)n(C)n1 (stereo not drawn)	/	0.1	/	/	/	/
Cc1ccc(OCc2ccc(C(=O)N3CCOCC3)cc2)cc1C	i	-1.2	0.4	-1.3	15.6	i
COc1ccc(OC)c(/C=c2\sc3nc(-c4cccs4)nn3c2=O)c1	i	3.4	174.8*	0.3	-217.2	i
CC(=O)OCCN1C(=O)c2ccc(-c3nc4ccccc4c(=O)o3)cc2C1=O	i	1.4	-1.5	-0.4	8.8	i
CCC(C)Nc1nc2c(C)cccn2c(=O)c1C=Nc1ccc(OC)cc1 (stereo not drawn)	i	0.9	0.9	-6.8	-3.1	i
CCC1(c2ccc(F)cc2)NC(=O)N(CC(=O)N2CCc3ccccc32)C1=O (stereo not drawn)	/	-1.4	53.1*	0.2	-55.8	i
O=C(c1ccc(COc2ccc(Br)cc2)o1)N1N=C(C(F)F)CC1(O)C(F)F (stereo not drawn)	i	48.6	0.2	19.2*	23.3	i
CN(c1ccc(OCc2nnc(-c3ccccc3)o2)cc1)S(=O)(=O)c1ccccc1	i	-1.6	0.7	20.4*	23.4	i
SMILES	TMEM16A inh	MPTP block	CRFR2-BP ag	GRIN3A LBD mod	CRFR2-BP antag	TMEM16A act
C[C@@H]1CN([C@H](C)CO)C(=O)CCCn2cc(nn2)CO[C@H]1CN(C)S(=O)(=O)c1ccccc1	/	-2.2	-0.6	/	-5.3	/
CC(C)C(NS(=O)(=O)c1ccccc1)C(=O)N1CCN(C(=O)c2ccco2)CC1 (stereo not drawn)	i	-0.8	-0.6	0.4	-6.6	i
N=c1c2c(-c3ccccc3)c(-c3ccccc3)n(Cc3ccco3)c2ncn1Cc1ccccc1	100*	2.5	1.2	-1.9	-6.1	i
O=c1[nH]c(C(Cl)Cl)nc2sc3c(c12)CCN(Cc1ccccc1)C3	i	-0.1	56.4*	15.0*	4.9	i
CCn1cnc2c1c(=O)n(CC(=O)NCC(C)C)c(=O)n2Cc1ccccc1	i	-0.8	-1.7	0.5	-1.3	i
O=C1NC[C@@H](CCCCN2CCN(CCc3ccccc3)C(=O)C2=O)N(Cc2ccccc2)C1=O	/	-1.1	/	/	/	/
COc1ccccc1Nc1ccc(S(=O)(=O)N2CCCCC2)cc1[N+](=O)[O-]	i	1.8	-1.7	0.2	51.4*	i
O=C(COc1ccccc1)Nc1ccc2c(c1)Cc1cc(NC(=O)COc3ccccc3)ccc1-2	i	0.3	-0.1	22.5*	11.3	i
COc1ccc(-c2nn(-c3ccccc3)cc2/C=N/NC(=O)c2ccc3c(c2)OCO3)cc1	i	/	/	/	/	/
Cc1nc2ccc(C(=O)N(C)Cc3ccccc3)cn2c1N(C)C(=O)CCc1ccccc1	/	7.1	/	/	/	/
CCOC(=O)C1CCN(S(=O)(=O)c2cccc(-c3cn4ccccc4n3)c2)CC1	25*	0.7	-0.7	-0.5	-5.8	i
Cc1ccc(S(=O)(=O)N2CCC(C(=O)Nc3ccccc3N3CCCC3)CC2)cc1C	i	0.7	-1.1	-0.3	19.2	i
COc1ccc(C(C#N)=C2C=C(Cl)C(=NO)C=C2Cl)cc1	/	13.4	-2.6	/	-24.2	/
O=C(COc1ccccc1)Nc1cccc(-c2nc3ccccc3[nH]2)c1	i	11.5	-1.4	7.3	-34.3	i
Cn1c(=O)cc(OCCCC(=O)NCCN2CCN(c3ccccc3F)CC2)c2ccccc21	i	0.1	0.1	0.1	82.4*	i
C[C@@H]1CN([C@H](C)CO)C(=O)CCCn2cc(nn2)CO[C@H]1CN(C)C(=O)Cc1ccccc1	/	-2.0	-0.5	/	-4.1	/
O=C(Nc1ccccc1Cl)Oc1ccc(Cl)cc1Cl	i	0.5	-1.1	10.3*	16.3	i
CCn1nnnc1SCC(=O)Nc1ccc(F)cc1	i	1.1	-0.8	-1.6	-2.8	i
Cc1ccc(-c2ccc(CN3C(C)C(=O)N(Cc4cn(Cc5ccco5)nn4)CCS3(=O)=O)cc2)cc1 (stereo not drawn)	/	-0.1	-0.2	/	-12.7	/

High-throughput results from PubChem.
